KCNQ2 pot: enhances the rat KCNQ2 potassium channel. O88943. CHO-K1 KCNQ2, FluxOR thallium flux fluorescence; active compounds read high. B-score at 10 µM. hit rate 0.54% among 310,000;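 active = fluorescence ratio B-score at least 3 SD of library B-scores, with initial fluorescence B-score within 3 of them, cut at about 5.3 in these data; same plate scores as AID 2156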;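 note: B-score of peak minus minimum over baseline fluorescence ratio after K+ and Tl+ stimulus; positive B-score means potentiation of KCNQ2 with more thallium influx and brighter signal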
KCNQ2 block: KCNQ2 (rat) channel inhibition; O88943; AID 2156; CHO-K1 KCNQ2, FluxOR thallium flux, 20 min; active compounds read low; hit rate 1.1% among 310,000; B-score at 10 µM;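 active = fluorescence ratio B-score at most minus 3 library SDs, with starting brightness B-score within 2 library SDs, cut at about -5.5 in these data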
Kir21 conf inh: confirmation of mouse Kir2.1 potassium channel inhibitors | shares compounds with KCNQ2 pot | Kir2.1-expressing cells, FluxOR thallium flux fluorescence; active compounds read low | hit rate 41% among 2,300 | Tl flux remaining, % of negative control (active compounds read low), % at 10 µM | AID 2032;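 active = Primary-screen hit whose thallium flux fell at least 3 control SD below untreated wells in both duplicates, with normal baseline fluorescence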;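 note: 0% = blank wells without stimulus and 100% = stimulated no-compound controls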
HEK293 Tl flux: counter-screen for Kir2.1 inhibitors: effect in parental HEK293 cells | shares compounds with KCNQ2 pot | FluxOR signal as % of negative control (100 = no effect), % at 10 µM | FluxOR thallium flux fluorescence; 0% = unstimulated blank wells | hit rate 19% among 2,300 | AID 2105;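 active = dye signal at least 3 control SD above or below untreated wells in both duplicates, raw fluorescence within 3, either direction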;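 note: percent is based on the flux ratio of peak minus minimum fluorescence over baseline F0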
CHO-K1 Tl ctr: counter-screen for KCNQ2 potentiators: effect in parental CHO-K1 cells. FluxOR thallium flux fluorescence; zero = vehicle mean+3SD, 100% = vehicle-minus-blank window. activity increase over 3SD of controls, % at 10 µM. hit rate 43% among 1,200. shares compounds with KCNQ2 pot;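 active = signal rise of at least 3 SD above the untreated control mean, in both duplicate wells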;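 note: counter screen of KCNQ2 potentiator hits so any rise reflects channel-independent effects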
KCNQ1 sel pot: tests whether KCNQ2 potentiators also act on human KCNQ1 | shares compounds with KCNQ2 pot | AID 2283 | CHO KCNQ1 stable, FluxOR thallium flux fluorescence; beyond 3SD, as % of vehicle-control signal | activation over 3SD threshold, % at 10 µM | hit rate 28% among 1,200;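 active = fluorescence ratio rise of at least 3 SD of vehicle wells above their mean, in both replicate wells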;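 note: 0% = vehicle mean plus 3 SD and 100% = vehicle minus unstimulated blank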
Target sequence (P51787 whole entry, looked up): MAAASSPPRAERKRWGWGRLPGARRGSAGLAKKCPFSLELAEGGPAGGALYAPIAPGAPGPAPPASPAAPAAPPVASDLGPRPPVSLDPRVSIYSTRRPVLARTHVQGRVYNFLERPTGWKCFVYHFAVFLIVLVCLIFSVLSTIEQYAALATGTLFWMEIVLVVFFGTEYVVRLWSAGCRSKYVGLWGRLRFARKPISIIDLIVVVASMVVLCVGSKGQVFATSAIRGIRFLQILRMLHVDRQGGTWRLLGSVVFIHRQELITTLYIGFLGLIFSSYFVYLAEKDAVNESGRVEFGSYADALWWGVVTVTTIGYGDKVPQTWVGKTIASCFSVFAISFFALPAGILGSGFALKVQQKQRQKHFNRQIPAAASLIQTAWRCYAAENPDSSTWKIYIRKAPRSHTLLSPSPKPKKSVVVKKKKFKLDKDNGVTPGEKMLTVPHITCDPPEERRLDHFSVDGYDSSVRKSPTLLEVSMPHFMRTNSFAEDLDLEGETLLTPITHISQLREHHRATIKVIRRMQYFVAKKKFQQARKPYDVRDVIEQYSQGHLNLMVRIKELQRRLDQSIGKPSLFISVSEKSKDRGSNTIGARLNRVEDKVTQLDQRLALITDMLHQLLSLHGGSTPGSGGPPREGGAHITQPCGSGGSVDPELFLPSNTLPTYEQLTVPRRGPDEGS
KCNQ2 pot confirm: confirmation of rat KCNQ2 potassium channel potentiators; CHO-KCNQ2 cells, FluxOR thallium flux fluorescence; potentiation, less the hit threshold, % at 10 µM; hit rate 68% among 1,200; shares compounds with KCNQ2 pot;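 active = fluorescence ratio rising 3 SD or more over the vehicle control mean in both replicates, plus primary screen hit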;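 note: peak minus minimum thallium fluorescence divided by baseline after K/Tl stimulus; 0% = vehicle mean plus 3 SD and 100% = vehicle minus unstimulated blank difference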
Kir21 spec: mouse Kir2.1 off-target activity of KCNQ2 potentiators. shares compounds with KCNQ2 pot. AID 2345. HEK293 Kir2.1, FluxOR thallium flux fluorescence. hit rate 2% among 1,200. activity over 3SD threshold, % at 10 µM;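 active = fluorescence ratio rise of at least 3 SD above the vehicle-control mean, seen in both replicates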;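 note: 0% = vehicle mean plus 3 SD and 100% = vehicle minus no-stimulus blank window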
KCNQ2 W236L pot: potentiates the retigabine-insensitive rat KCNQ2 W236L mutant channel. shares compounds with KCNQ2 pot. CHO KCNQ2-W236L, automated patch clamp current. current increase over 3SD of negative controls (%), active compounds read high, % at 25 µM. hit rate 10% among 940. AID 2558;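 active = current increase at least 3 SD of the untreated controls above them in both duplicate recordings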
* hit, by the source's call; i = inactive; . = not tested or not shown. Shown are actives, neighbours in structure and some others; about 1.6% of the full set was active somewhere.

SMILES	KCNQ2 pot	KCNQ2 block	Kir21 conf inh	HEK293 Tl flux	others
O=C(/C=C/c1ccccc1Cl)Nc1ccccc1	.	i	.	.
CC(=O)c1ccc(S(=O)(=O)N(C)CC(=O)N2CCCCCC2)cc1	.	i	.	.
Cc1cccc(NCc2nc3ccccc3n2C)c1	0.47	i	.	.
O=C(COc1ccccc1)Nc1ccccc1N1CCCCC1	.	i	.	.
Clc1ccc(CSc2ccc(-c3ccccn3)nn2)cc1	.	i	.	.
CC(C)(C)c1cc(-c2n[nH]c(=S)n2-c2ccccc2F)n[nH]1	5.3*	i	i	154%*	CHO-K1 Tl ctr=-5;KCNQ1 sel pot=-39;KCNQ2 pot confirm=44*;Kir21 spec=-36;KCNQ2 W236L pot=20%*
Cc1cccc(-c2nc(CN3CCCC(C(=O)NC4CCCC4)C3)c(C)o2)c1 (configuration not stated)	.	i	.	.
COc1cc(/C=C/c2ccc3cccc(OC)c3n2)c(O)c([N+](=O)[O-])c1	0.63	i	.	.
O=C(O)COc1ccccc1/C=N/NC(=O)c1cccc(S(=O)(=O)N2CCOCC2)c1	.	i	.	.
CC12CCC(C(=O)Nc3cccc4ccccc34)(C1Br)C2(C)C (configuration not stated)	10*	i	i	i	CHO-K1 Tl ctr=1.5*;KCNQ1 sel pot=-25;KCNQ2 pot confirm=48*;Kir21 spec=-21;KCNQ2 W236L pot=i
CCOC(=O)c1cc2c(=O)n3ccccc3nc2n(Cc2ccco2)c1=NC(=O)c1ccccc1OCC	.	i	.	.
C=CCSc1nnc(NC(=O)c2nc(SCC)ncc2Cl)s1	2.4	i	.	.
CSCCC(NC(=O)c1ccc(Cl)cc1)C(=O)OCC(=O)N1CCCC1=O (configuration not stated)	8.8*	i	i	i	CHO-K1 Tl ctr=-8;KCNQ1 sel pot=-6;KCNQ2 pot confirm=18*;Kir21 spec=-35;KCNQ2 W236L pot=26%*
CCCC(=O)Nc1ccc(NCc2ccc(C)s2)cc1	22*	i	i	i	CHO-K1 Tl ctr=-22;KCNQ1 sel pot=-32;KCNQ2 pot confirm=85*;Kir21 spec=-27;KCNQ2 W236L pot=i
O=C(Nc1ncc(Br)s1)C(Cc1ccccc1)n1cccc1 (configuration not stated)	7.3*	i	i	188%*	CHO-K1 Tl ctr=-4;KCNQ1 sel pot=-5;KCNQ2 pot confirm=8.5*;Kir21 spec=-29;KCNQ2 W236L pot=i
O=C(NNC(=S)NC1CCCCC1)c1cccs1	0.02	i	.	.
O=C(NCCc1ccccc1)C1CCCN1C(=O)Nc1ccc(Cl)cc1 (configuration not stated)	.	i	.	.
Cc1cc(C(F)(F)F)nc(SCC(=O)NC2CC3CCC2C3)n1 (configuration not stated)	6*	i	.	.	CHO-K1 Tl ctr=-13;KCNQ1 sel pot=-11;KCNQ2 pot confirm=43*;Kir21 spec=-54;KCNQ2 W236L pot=i
Cc1cc(C(=O)NC2CCCCC2C)c2ccccc2n1 (configuration not stated)	.	i	.	.
CCCn1c2ccccc2c2cnn(CC(=O)N(CC)CC)c(=O)c21	.	i	.	.
C/C(=N\NC(=O)c1ccncc1)c1cccc(NC(=O)c2ccc(Cl)s2)c1	1.3	i	.	.
Cc1noc(C)c1C(=O)NC1=NCCS1	0.46	i	.	.
CC(NC(=O)c1ccc(F)cc1Cl)C1CC2CCC1C2 (configuration not stated)	.	i	.	.
CCOC(=O)N1CCN(Cc2c(O)ccc3ccccc23)CC1	.	i	.	.
C/C(=N\O)C(=O)C(CN1CCCCC1)CN1CCCCC1	6*	i	i	i	CHO-K1 Tl ctr=-6;KCNQ1 sel pot=35*;KCNQ2 pot confirm=-2;Kir21 spec=-31
SMILES	KCNQ2 pot	KCNQ2 block	Kir21 conf inh	HEK293 Tl flux	others
OC(CNCc1ccccc1F)COc1cccc2ccccc12 (configuration not stated)	.	i	72%*	i
CC(C)CC(=O)NC(=S)Nc1nc(-c2cccc3ccccc23)cs1	8.4*	i	i	i	CHO-K1 Tl ctr=3.5*;KCNQ1 sel pot=9.8*;KCNQ2 pot confirm=-11;Kir21 spec=-20
CCCn1cc(CN2CCC(n3nccc3NC(=O)CCOc3ccccc3)CC2)c(C)n1	.	i	.	.
CCOC(=O)CN1C(=O)N(CC(=O)OCC)C(c2ccccc2)(c2ccccc2)C1=O	.	i	.	.
COc1cc(NC(=S)NCc2cccnc2)cc(OC)c1OC	0.03	i	.	.
COc1ccccc1C(=O)Nc1ccccc1C(=O)NC1CCCCC1	0.1	i	.	.
CCC(=O)N1c2ccccc2NC2=C(C(=O)CC(C)(C)C2)C1c1ccc(O)c(OC)c1 (configuration not stated)	.	i	.	.
Oc1ccc(CN2CCc3ccccc3C2)c2cccnc12	13*	i	32%*	i	CHO-K1 Tl ctr=44*;KCNQ1 sel pot=-19;KCNQ2 pot confirm=1.3*;Kir21 spec=-100;KCNQ2 W236L pot=i
CC(NC(=O)C12CC3CC(CC(C3)C1)C2)c1ccc2c(c1)OCCO2 (configuration not stated)	3.9	i	.	.
Cc1cccc(NC(=S)NC2CCSc3ccccc32)c1 (configuration not stated)	.	i	.	.
CCOc1ccc(NC(=O)Cc2ccc(NC3=NC4CS(=O)(=O)CC4S3)cc2)cc1 (configuration not stated)	17*	i	i	i	CHO-K1 Tl ctr=8.6*;KCNQ1 sel pot=-18;KCNQ2 pot confirm=-18;Kir21 spec=-30
Cc1ccc(NC(=O)NC(=O)c2cnccc2C(F)(F)F)c(C)c1	0.34	i	.	.
Cc1cccc(NC(=O)c2cc3cc([N+](=O)[O-])ccc3s2)n1	0.08	i	.	.
COc1ccc(CN2CCC(Oc3ccc(C(=O)N4CCCC4)cc3)CC2)c(F)c1	.	i	.	.
O=c1c2ccccc2c(C=NC2CCS(=O)(=O)C2)c(O)n1-c1ccccc1 (configuration not stated)	0.49	i	.	.
O=C(CC1SC(N2CCCC2)=NC1=O)Nc1ccc(C(=O)N2CCN(c3cccc(Cl)c3)CC2)cc1 (configuration not stated)	0.82	i	.	.
CN1CCC(=C(c2ccccc2)c2ccc(Br)cc2)CC1	.	i	38%*	i
O=C(O)CC/C(=N/Nc1ncc(C(F)(F)F)cc1Cl)C(=O)O	.	i	.	.
O=C1CC(SC2=NCCS2)C(=O)N1c1cccc(Cl)c1Cl (configuration not stated)	0.97	i	.	.
COc1ccc(CNC(=O)c2cc(C)nn2-c2ccccc2)cc1	.	i	.	.
CCOC(=S)N/C(=N\S(=O)(=O)c1ccc(C)cc1)c1ccccc1	2.5	i	.	.
CC1(C)Cc2c(c(N3CCOCC3)nc3snc(NC(=O)c4ccccc4)c23)CO1	8.6*	i	i	i	CHO-K1 Tl ctr=-13;KCNQ1 sel pot=-15;KCNQ2 pot confirm=28*;Kir21 spec=-18;KCNQ2 W236L pot=i
CC(CCc1ccc(O)cc1)NC1c2ccccc2-c2ccccc21 (configuration not stated)	2.8	i	33%*	i
CCCN1C(=O)/C(=C/c2ccco2)SC1=Nc1ccc(OC)cc1	.	i	.	.
